For test [1], the target named is Peroxisome proliferator-activated receptor delta (Homo sapiens) (UniProt Q03181). The experiment in a line: qHTS assay to identify small molecule agonists of the peroxisome proliferator-activated receptor delta (PPARd) signaling pathway (AID 743212; calls by dose curve). The gist of the method:
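Beta-lactamase reporter readout: a ratiometric FRET signal from the LiveBLAzer substrate after 2 h at room temperature. Compound exposure at 37 °C in PPARδ-bla HEK293H cells driven by an upstream activator sequence.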
A general note: qHTS replaces the single test concentration by a dilution series.

The target is the same in test [2]. Briefly: qHTS assay to identify small molecule antagonists of the peroxisome proliferator-activated receptor delta (PPARd) signaling pathway (AID 743215; active means well fitted inhibition curve with a large enough effect in the signal ratio in the repeat runs, not every such curve was filed as active; the % refers to the signal ratio;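 further: cells stimulated with agonist L165041 at 300 nM final during compound exposure; series mostly up to about 62 µM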). A digest of the protocol:
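HEK293H GeneBLAzer PPARd UAS-bla reporter cells; cpd + L165041 300 nM final, 17 h 37 C; LiveBLAzer B/G FRET substrate 2 h RT; fluorescence intensity read-out. Antagonist mode.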

In test [3] the target is Bile acid receptor (Homo sapiens) (UniProt Q96RI1). Briefly: qHTS assay to identify small molecule antagonists of the farnesoid-X-receptor (FXR) signaling pathway (AID 743217; active means well fitted inhibition curve with a large enough effect in the signal ratio in the repeat runs, not every such curve was filed as active; the % refers to the signal ratio). A digest of the protocol:
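Read-out: beta-lactamase FRET fluorescence (LiveBLAzer B/G substrate, 2 h, room temperature) in GeneBLAzer FXR-UAS-bla HEK 293T cells. Compounds were co-dosed with 50 uM chenodeoxycholic acid (final) and incubated 16 h at 37 °C.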

The target is the same in test [4]. The experiment in a line: qHTS assay to identify small molecule agonists of the farnesoid-X-receptor (FXR) signaling pathway (AID 743220; active means well fitted activation curve with a large enough effect in the signal ratio in the repeat runs, not every such curve was filed as active; the % refers to the signal ratio). The gist of the method: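 FXR-UAS-bla HEK 293T cells carrying a UAS-driven beta-lactamase reporter were plated for 5 h at 37C/5% CO2, then exposed to DMSO-dissolved Tox21 10K compounds for 16 h at 37C. A LiveBLAzer B/G FRET substrate was loaded for 2 h at room temperature before fluorescence reading.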

A short description of test [5]: qHTS assay to identify small molecule antagonists of the farnesoid-X-receptor (FXR) signaling pathway - cell viability counter screen (AID 743221; active means well fitted cell-killing curve with a large enough effect in the repeat runs, not every such curve was filed as active; further: nearly all actives have a fitted effect of over 50% in size; further: potency means the concentration at half of the fitted maximal effect). A digest of the protocol:
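In GeneBLAzer FXR-UAS-bla HEK 293T cells stimulated with 50 uM chenodeoxycholic acid (final), compounds acted for 16 h at 37 C. Viability was assessed afterwards by CellTiter-Glo luminescence.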

Test [6] deals with Vitamin D3 receptor (Homo sapiens) (UniProt P11473). The experiment in a line: qHTS assay to identify small molecule agonists of the vitamin D receptor (VDR) signaling pathway (AID 743222; calls by dose curve). The gist of the method:
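Beta-lactamase reporter readout (LiveBLAzer B/G FRET, 2 h RT) in VDR-bla cells after 16 h compound treatment at 37C, 5% CO2; cells pre-incubated 4 h before pin transfer of DMSO solutions.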

Test [7] has the same target. The experiment in a line: qHTS assay to identify small molecule antagonists of the vitamin D receptor (VDR) signaling pathway (AID 743223; active means well fitted inhibition curve with a large enough effect in the signal ratio in the repeat runs, not every such curve was filed as active; the % refers to the signal ratio). The gist of the method:
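Agonist 1alpha,25-dihydroxyvitamin D3 (3 nM in well) was added with each compound to VDR-bla cells preincubated 4 h. Cells stood 16 h at 37C, then FRET substrate 2 h at room temperature; fluorescence intensity recorded.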

Test [8] is described as follows: qHTS assay to identify small molecule agonists of the vitamin D receptor (VDR) signaling pathway - cell viability counter screen (AID 743224). Further: nearly all actives have a fitted effect of over 50% in size. Further: potency means the concentration at half of the fitted maximal effect. A digest of the protocol: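 Cytotoxicity counter screen: VDR-bla cells, 16 h compound exposure at 37C, 5% CO2; CellTiter-Glo luminescence, 30 min RT, same wells as bla read.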
Test [9] in a line: qHTS assay to identify small molecule antagonists of the vitamin D receptor (VDR) signaling pathway - cell viability counter screen (AID 743225). Further: nearly all actives have a fitted effect of over 50% in size. Further: potency means the concentration at half of the fitted maximal effect. A digest of the protocol:
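Luminescent cell viability (CellTiter-Glo) in VDR-bla HEK 293T cells after 16 h compound exposure at 37C in the presence of 3 nM final 1-alpha,25-dihydroxy vitamin D3.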

Test [10] is described as follows: qHTS assay to identify small molecule agonists of the endoplasmic reticulum stress response signaling pathway (AID 1159516; active means well fitted activation curve with a large enough effect in the signal ratio in the repeat runs, not every such curve was filed as active; the % refers to the signal ratio). The gist of the method:
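HeLa ESRE-bla reporter line; cpd 5 h, 37 C/5% CO2; LiveBLAzer B/G FRET substrate 2 h RT; ex 405, em 460/530 nm.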

Test [11] can be described thus: qHTS assay to identify small molecule agonists of the endoplasmic reticulum stress response signaling pathway - cell viability counter screen (AID 1159517; calls by dose curve;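 further: HeLa cells carrying an ER stress response element beta-lactamase reporter; series mostly up to about 61 µM; nearly all actives have a fitted effect of over 50% in size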). The gist of the method:
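ESRE-bla HeLa cells (1,500/well) were plated overnight at 37 C and exposed to compounds for 5 hr. After the 2 hr beta-lactamase substrate read, CellTiter-Glo went into the same wells, and luminescence was read after 30 min at room temperature.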

Test [12] is described as follows: qHTS assay to identify small molecule antagonists of the retinoid-related orphan receptor gamma (ROR-gamma) signaling pathway - cell viability counter screen (AID 1159520). Further: nearly all actives have a fitted effect of over 50% in size. The gist of the method: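 Cytotoxicity was read from cellular ATP (CellTiter-Glo luminescence) after 16 hr at 37 C with 1 uM doxycycline induction. The inducer was added 2 hr after compound transfer to Tet-on ROR gamma CHO cells.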

Test [13] has as its target Nuclear receptor ROR-gamma (Homo sapiens) (UniProt P51449). The experiment in a line: qHTS assay to identify small molecule antagonists of the retinoid-related orphan receptor gamma (ROR-gamma) signaling pathway (AID 1159521). A digest of the protocol: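 CHO cells expressing RORγ under a TET-on promoter, luciferase under RORE control. Dox 1 uM final, 16 h; compounds added 2 h prior. Luminescence decrease measured.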

Test [14] can be described thus: qHTS assay to identify small molecule agonists of the AP-1 signaling pathway - cell viability counter screen (AID 1159525; calls by dose curve; further: nearly all actives have a fitted effect of over 55% in size). The gist of the method:
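Intracellular ATP by Cell Titer Glo luminescence (30 min, RT) in the same ME-180 AP-1-bla wells after the 5 h compound exposure at 37 °C. Normalised to tetra n-octyl ammonium bromide and DMSO controls.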

The nature of test [15]: qHTS assay to identify small molecule agonists of the AP-1 signaling pathway (AID 1159526; calls by dose curve).
Test [16] deals with Retinoic acid receptor RXR-alpha (Homo sapiens) (UniProt P19793). Briefly: qHTS assay to identify small molecule agonists of the RXR signaling pathway (AID 1159527; calls by dose curve; further: nearly all actives have a fitted effect of over 35% in size). A digest of the protocol: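 Beta-lactamase reporter assay, agonist format. Engineered HEK 293T line, charcoal-stripped FBS at 2%, overnight (16 hr) exposure, fluorescence at 460 and 530 nm after 405 nm excitation.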

The nature of test [17]: qHTS assay to identify small molecule agonists of the RXR signaling pathway - cell viability counter screen (AID 1159529). A digest of the protocol: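 Same-well viability check after the LiveBLAzer FRET read: CellTiter-Glo added, luminescence measured after 30 min at room temperature. Reporter HEK 293T cells had been treated with compounds for 16 hr following a 5 hr preincubation.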

A short description of test [18]: qHTS assay to identify small molecule antagonists of the peroxisome proliferator-activated receptor delta (PPARd) signaling pathway - cell viability counter screen (AID 743213). Further: nearly all actives have a fitted effect of over 50% in size. Further: potency means the concentration at half of the fitted maximal effect. The gist of the method: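 CellTiter-Glo was added to PPARd-bla HEK293H wells following 17 h compound treatment in the presence of 300 nM L165041. Luminescence was recorded after 30 min at room temperature.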

Test [19] is described as follows: qHTS assay to identify small molecule agonists of the farnesoid-X-receptor (FXR) signaling pathway - cell viability counter screen (AID 743218). Further: nearly all actives have a fitted effect of over 45% in size. The gist of the method: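 Luminescence from CellTiter-Glo, read after 30 min at RT, reports viability of GeneBLAzer FXR-UAS-bla HEK 293T cells treated 16 h with compounds in the wells used for the beta-lactamase reporter.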

Test [20] is described as follows: qHTS assay to identify small molecule agonists of the NFkB signaling pathway - cell viability counter screen (AID 1159515; calls by dose curve; further: series mostly up to about 61 µM; nearly all actives have a fitted effect of over 55% in size). The gist of the method:
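ME-180 NFkB-bla cells, 2,000/well; overnight attach; compound 5 hr, 37 C/5% CO2; LiveBLAzer substrate 1.5 hr RT; then CellTiter-Glo in same wells, 30 min RT, luminescence read.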

Results filed as inconclusive are left out. Active and inactive are the calls of the source. Unless noted, the call rests on the fitted dose curve; in most records, active means well fitted curve in the direction sought with a large enough effect in the repeat runs; inconclusive means weak or mixed curves; inactive means no such curve, though single readings can be large; an effect the other way counts as inactive or inconclusive.

This is an account of results in PubChem BioAssay (Tox21).

Chain of Bile acid receptor (Homo sapiens) (Q96RI1 whole entry, looked up): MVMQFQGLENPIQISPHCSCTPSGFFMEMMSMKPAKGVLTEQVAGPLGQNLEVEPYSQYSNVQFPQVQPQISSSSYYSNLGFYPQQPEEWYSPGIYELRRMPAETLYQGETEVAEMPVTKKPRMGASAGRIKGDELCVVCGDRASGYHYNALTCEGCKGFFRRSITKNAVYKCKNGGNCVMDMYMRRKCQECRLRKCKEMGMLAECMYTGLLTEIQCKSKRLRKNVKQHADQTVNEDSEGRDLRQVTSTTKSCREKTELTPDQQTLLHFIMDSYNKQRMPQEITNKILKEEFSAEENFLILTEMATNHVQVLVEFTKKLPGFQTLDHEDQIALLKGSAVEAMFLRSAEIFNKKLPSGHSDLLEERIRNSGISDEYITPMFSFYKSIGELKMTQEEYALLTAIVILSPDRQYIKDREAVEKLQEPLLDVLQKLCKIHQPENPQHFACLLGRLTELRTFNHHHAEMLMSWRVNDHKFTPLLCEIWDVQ
Chain of Peroxisome proliferator-activated receptor delta (Homo sapiens) (Q03181 whole entry, looked up): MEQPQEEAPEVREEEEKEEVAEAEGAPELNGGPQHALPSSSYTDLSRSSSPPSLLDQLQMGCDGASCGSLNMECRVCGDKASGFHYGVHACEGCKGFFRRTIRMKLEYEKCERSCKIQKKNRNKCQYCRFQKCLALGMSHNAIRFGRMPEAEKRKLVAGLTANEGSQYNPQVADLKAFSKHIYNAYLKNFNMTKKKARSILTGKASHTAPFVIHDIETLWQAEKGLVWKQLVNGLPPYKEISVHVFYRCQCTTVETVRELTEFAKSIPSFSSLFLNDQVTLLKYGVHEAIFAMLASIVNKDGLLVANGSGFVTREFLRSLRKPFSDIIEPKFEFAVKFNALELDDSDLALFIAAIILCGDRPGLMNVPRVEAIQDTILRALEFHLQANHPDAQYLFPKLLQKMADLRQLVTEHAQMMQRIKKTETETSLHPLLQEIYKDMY
Chain of Vitamin D3 receptor (Homo sapiens) (P11473 whole entry, looked up): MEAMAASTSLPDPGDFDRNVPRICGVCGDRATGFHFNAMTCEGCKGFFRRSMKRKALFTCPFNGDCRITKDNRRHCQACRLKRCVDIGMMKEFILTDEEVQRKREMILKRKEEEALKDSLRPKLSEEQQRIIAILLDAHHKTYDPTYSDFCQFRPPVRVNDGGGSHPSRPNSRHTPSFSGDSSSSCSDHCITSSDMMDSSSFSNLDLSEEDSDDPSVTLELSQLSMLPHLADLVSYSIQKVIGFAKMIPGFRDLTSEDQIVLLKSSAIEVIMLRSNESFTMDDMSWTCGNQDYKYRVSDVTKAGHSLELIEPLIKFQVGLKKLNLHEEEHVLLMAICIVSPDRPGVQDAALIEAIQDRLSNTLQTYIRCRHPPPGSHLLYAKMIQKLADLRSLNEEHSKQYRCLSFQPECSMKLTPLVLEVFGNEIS
Chain of Retinoic acid receptor RXR-alpha (Homo sapiens) (P19793 whole entry, looked up): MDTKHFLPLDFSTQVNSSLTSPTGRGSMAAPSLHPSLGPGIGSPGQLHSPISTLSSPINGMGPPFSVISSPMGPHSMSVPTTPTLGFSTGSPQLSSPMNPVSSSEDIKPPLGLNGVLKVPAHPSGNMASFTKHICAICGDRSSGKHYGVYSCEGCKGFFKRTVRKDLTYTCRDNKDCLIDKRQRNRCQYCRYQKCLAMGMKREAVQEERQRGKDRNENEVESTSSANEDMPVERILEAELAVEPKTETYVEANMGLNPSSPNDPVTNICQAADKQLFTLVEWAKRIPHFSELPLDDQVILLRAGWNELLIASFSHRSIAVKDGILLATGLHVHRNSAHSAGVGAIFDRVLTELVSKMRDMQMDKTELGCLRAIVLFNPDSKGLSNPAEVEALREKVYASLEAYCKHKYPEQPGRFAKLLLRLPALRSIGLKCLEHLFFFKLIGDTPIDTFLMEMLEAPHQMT

For the compound `O=C(c1ccc(O)cc1O)c1ccc(O)cc1O`, the Potency entry in test [1], in [2], in test [3], in test [4], in [5] and in test [6] was “inactive” in each case. The Potency result in [7], in test [8], in test [9], in test [11], in test [12] and in [13] was “inactive” each time. Also, the Potency result in [14], in test [15], in test [16] and in [17] was “inactive” throughout. Further, the outcome in test [10] was inactive.

With `CNC(=O)c1ccccc1`, the Potency result in test [1], in [18], in test [2], in [3], in [19] and in [4] was “inactive” throughout. Further, the Potency result in test [5], in test [6], in [7], in test [8], in [11] and in [12] was “inactive” throughout. The Potency entry in test [13], in test [14], in test [15], in [16] and in [17] was “inactive” throughout. Moreover, the outcome in test [10] was inactive.

Regarding `O=C(O)c1ccc(Cl)c(Cl)c1`, the Potency entry in [1], in test [18], in [2], in test [4], in [5] and in test [6] was “inactive” throughout. Moreover, the Potency result in test [7], in [8], in test [9], in test [11], in test [12] and in [13] was “inactive” in each case. In addition, the Potency result in test [14], in test [15] and in [16] was “inactive” throughout. Also, the outcome in test [10] was inactive.

As to `CSc1ccc(C(=O)c2[nH]c(=O)[nH]c2C)cc1`, the Potency entry in [1], in [18], in [2], in [19], in [5] and in test [6] was “inactive” throughout. Further, the Potency result in test [7], in test [8], in [9], in [11], in test [12] and in [13] was “inactive” each time. For the same compound, the Potency result in test [14], in [15], in test [16] and in test [17] was “inactive” throughout. Further, in [10], the outcome was inactive.

On to `Cc1cc(N)c(S(=O)(=O)O)cc1Cl`, for which the Potency result in [1], in [18], in test [2], in test [19], in [5] and in test [6] was “inactive” throughout. Moreover, the Potency entry in [7], in [8], in test [9], in [11], in test [12] and in test [13] was “inactive” in each case. Also, the Potency entry in [14], in test [15], in test [16] and in test [17] was “inactive” each time. Moreover, the call in test [10] was inactive.

As for `C/C=C1/C(=O)C[C@H]2[C@@H]3CCC4=CC(=O)CC[C@]4(C)[C@H]3CC[C@]12C`, the Potency result in test [18], in [19], in test [5], in [8], in [20] and in test [14] was “inactive” in each case. Also, the Potency result in test [15] and in test [17] was “inactive” in each case.

In the case of `COc1cccc(N)c1`, the Potency entry in [3], in test [4], in test [5], in [7], in test [11] and in test [12] was “inactive” throughout. The Potency result in [13], in [14], in test [15], in [16] and in test [17] was “inactive” each time. In test [10], the result was inactive.

For the compound `CCCCCCCCCCC=O`, the Potency result in test [1], in [18], in [2], in test [19], in test [5] and in test [6] was “inactive” throughout. The Potency result in test [8], in test [9], in test [11], in test [12], in [13] and in test [14] was “inactive” each time. In addition, the Potency result in test [15], in test [16] and in [17] was “inactive” each time. In test [10], the result was inactive.

On to `Cc1ccc(O)c(C(C)(C)C)c1`, for which the Potency entry in test [1], in test [2], in test [6], in test [11], in test [12] and in test [13] was “inactive” throughout. The Potency entry in test [16] is “inactive”. Further, the Potency is 27.5 µM (active) in [18], 43.6 µM (active) in test [5], 19.5 µM (active) in [8] and 21.8 µM (active) in test [9]. The call in test [10] was inactive.
